A selection: hits, their analogues and other compounds. The true share with any hit is near 2.7%.
MITF TRPM1 inh: inhibitors of MITF-driven TRPM1 promoter in melanoma cells. SK-MEL-5 TRPM1 promoter luciferase, 24 h. inhibition, % at 12.5 µM. 330,000 tested, 0.83% active;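 active = mean inhibition across replicates of 60% or more, whatever share of single replicates reaches that level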
HIF-2a block: blocks HIF-2a reporter activity; 786-0 RCC cells HIF-2a reporter, luciferase luminescence, overnight; 360,000 tested, 0.72% active; inhibition, % at 18.8 µM;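 active = inhibition of the luminescence signal of 40% or more relative to plate controls, in a single-dose primary screen at 18.75 µM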
Peg3 promoter: inhibitors of Peg3 promoter; HeLa PEG-Prom luciferase reporter, luminescence, overnight; inhibition, % at 20 µM; 360,000 tested, 1.7% active;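 active = inhibition of at least 50% at 20 µM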
Shn3 3UTR inh: inhibitors of Schnurri-3 3'UTR reporter in osteoblasts; Clone20 osteoblast Shn3 3'UTR firefly luciferase, 24 h; inhibition, % at 12.5 µM; 360,000 tested, 0.52% active; AID 588674;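 active = mean inhibition of at least 75% with every replicate also reaching 75%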;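 note: 0% = median of neutral control wells and 100% = pilot-screen positive control compound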
CF NFkB block: cystic fibrosis NF-kB activation inhibition | KKLEB NF-kB-GFP reporter, PAF-induced, GFP fluorescence overnight | inhibition, % at 5 µM | 360,000 tested, 0.86% active | AID 588850;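 active = at least 50% inhibition at 5 µM, scaled per plate between neutral and stimulator controls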;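 note: PAF is a Pseudomonas aeruginosa culture filtrate used as stimulus; plate controls were PAF-stimulated DMSO wells for no effect and unstimulated DMSO wells for full effect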
KKLEB cytotox: CF airway cell cytotoxicity counter-screen. KKLEB CF airway cells viability, ATPlite luminescence, overnight; stronger effect = lower value; cells stimulated with P. aeruginosa culture filtrate. activity change (cytotoxicity), % at 5 µM. 360,000 tested, 0.36% active. AID 602141;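 active = corrected activity change at or below -50% at 5 µM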
Mdm2-MdmX confirm: confirmation of inhibitors of human Mdm2/MdmX interaction, set 2; inhibition, % at 8 µM; shares compounds with HIF-2a block; 740 tested, 99% active; SaOS-2 split-luciferase Mdm2/MdmX complementation, luminescence; AID 504601;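 active = mean inhibition of the luminescence signal across two replicates at or above 26 percent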
HIF-2a conf: HIF-2a inhibition, single concentration confirmation | AID 651580 | 1,800 tested, 56% active | 786-0 RCC cells, HIF-2a luciferase reporter luminescence, overnight | shares compounds with HIF-2a block | inhibition, % at 18.8 µM;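 active = mean inhibition across four replicates of at least 40 percent at the single tested concentration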
HIF-1a cs: inhibits HIF-1a reporter, a counter-screen for HIF-2a inhibitors | shares compounds with HIF-2a block | MiaPaCa-2 HIF-1a luciferase reporter, desferoxamine, overnight | inhibition, % at 18.8 µM | 1,800 tested, 72% active | AID 651589;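 active = mean inhibition of the reporter signal across four replicates at the single tested dose of 50% or more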
Starred values were filed as active, the others as inactive; ? = inconclusive; . = no result given.

SMILES	MITF TRPM1 inh	HIF-2a block	Peg3 promoter	Shn3 3UTR inh	CF NFkB block	KKLEB cytotox	HIF-2a conf	HIF-1a cs	others
CCc1cccc(CC)c1NC(=O)/C(C#N)=C/c1ccccc1C(F)(F)F	89*	92*	107*	-16	69*	-56*	97*	102*
CC1(C(=O)NS(=O)(=O)c2cccc(C#N)c2)CCN1C(=O)C1(c2ccccc2)CC1 (stereo unspecified)	.	9	-1	-4	-45	7	.	.
COc1cc2c(cc1OC)C(c1ccccc1)N(C(=O)CCl)CC2 (stereo unspecified)	93*	93*	102*	17	22	-8	99*	106*
O=C(COc1ccc([N+](=O)[O-])cc1)NNC(=O)C1COc2ccccc2O1 (stereo unspecified)	.	4	1	-4	-8	6	.	.
O=C(c1ccccc1)N(CCO)Cc1cc2cc3c(cc2[nH]c1=O)OCCO3	16	8	8	4	-4	10	.	.
CCOC(=O)COc1ccc(S(=O)(=O)N2CCN(c3ccccc3)CC2)cc1	-19	67*	6	8	9	-8	19	0
O=C(NC1CCCC1)C(c1ccccc1)n1c(CSCCOc2ccccc2)nc2ccccc21 (stereo unspecified)	.	65*	.	.	.	.	79*	66*
CC1=C(C(=O)N(C)C)CC(CC(=O)NCc2cccs2)C(=O)N1Cc1ccc(F)cc1 (stereo unspecified)	.	0	6	-16	-14	3	.	.
CC(=O)N(C)C1=C(N2CCOCC2)C(=O)c2ccccc2C1=O	89*	-26	83*	77	38	-11	.	.	Mdm2-MdmX confirm=75*
O=C(CN1C(=O)c2ccccc2S1(=O)=O)c1ccc(F)cc1	39	57*	58*	80	-14	8	64*	59*
CC(C)Nc1nc(NCc2ccccc2)c2sccc2n1	.	-53	4	-10	-41	-17	.	.
CCOc1ccc(C(=O)Nc2nnc(SCC(=O)NCC3CCCO3)s2)cc1 (stereo unspecified)	48	55*	21	7	15	-36	59*	-1
Cn1nnnc1Sc1ncnc2scc(Br)c12	-17	96*	104*	97*	78*	-42	65*	105*
CCc1ccc(S(=O)(=O)Nc2ccc(-c3ccc4nncn4n3)cc2)s1	9	42*	27	-5	30	-4	0	-40
O=C(NC(NC(=S)Nc1ccccc1Cl)C(Cl)(Cl)Cl)c1cccc(Cl)c1 (stereo unspecified)	2	44*	46	74	45	-32	19	102*
CCCn1c(Nc2nc3ccccc3n2C)nc2ccccc21	7	91*	90*	-21	4	5	58*	105*	Mdm2-MdmX confirm=103*
COC(=O)c1cc(=O)n(Cc2ccco2)c(=Nc2ccc(F)c(Cl)c2)s1	-1	67*	102*	28	4	1	62*	105*
Cc1cccc2sc(NNC(=O)c3ccc(S(=O)(=O)N4CC(C)CC(C)C4)cc3)nc12 (stereo unspecified)	78*	48*	99*	?	34	-16	-4	100*	Mdm2-MdmX confirm=90*
COCCCN(C(=O)c1ccc(N2CCCC2=O)cc1)c1c(N)n(Cc2ccccc2)c(=O)[nH]c1=O	6	22	-6	-4	-5	4	.	.
O=C(/C=C/c1cccc(Cl)c1)c1ccc([N+](=O)[O-])o1	98*	97*	99*	95*	87*	-46	.	.	Mdm2-MdmX confirm=102*
CN(C)CCCN(C(=O)c1ccc(S(=O)(=O)N2CCCCCC2)cc1)c1nc2cc3c(cc2s1)OCO3	.	-11	-10	17	9	-7	.	.
Cc1ccc(S(=O)(=O)NCc2ccccc2Br)cc1	.	-10	.	.	.	.	.	.
COc1ccc(C(=O)c2cc(OC)c(OC)c(OC)c2)cc1OC	17	25	-5	6	2	-11	.	.
CC1=C(C(=O)N(C(C)C)C(C)C)CC(CC(=O)NCc2cccc3ccccc23)C(=O)N1Cc1ccc(C(C)(C)C)cc1 (stereo unspecified)	.	-1	17	3	21	-1	.	.
Clc1nc2c(-c3ccccc3)nnn2c2ccccc12	57	-63	103*	.	42	1	.	.	Mdm2-MdmX confirm=103*
SMILES	MITF TRPM1 inh	HIF-2a block	Peg3 promoter	Shn3 3UTR inh	CF NFkB block	KKLEB cytotox	HIF-2a conf	HIF-1a cs	others
c1ccc(-c2c(-c3ccccc3)n(Cc3ccco3)c3ncnc(NCCCn4ccnc4)c23)cc1	6	49*	37	38	22	-6	34	101*
CC1=C(C(=O)N(C(C)C)C(C)C)CC(CC(=O)NCc2ccco2)C(=O)N1Cc1ccc(C(C)(C)C)cc1 (stereo unspecified)	.	10	10	-1	4	-13	.	.
O=C(Cc1ccccc1)NNC(=O)Nc1cccc(Cl)c1	-3	23	0	-4	20	-3	.	.
CCCNC(=O)c1cc2c(c(-c3cccc(-c4ccccc4F)c3)n1)[C@@H](CCO)N(C(=O)CC1CC1)C2	.	-10	.	.	.	.	.	.
Cc1c(CC(=O)NCC(=O)NCC(=O)N[C@@H](Cc2ccccc2)C(=O)O)c(=O)oc2c(C)c(O)ccc12	.	1	-1	-8	22	-8	.	.
CC1=C2C3OC(=O)C(C)C3CCC2(C)C=C(Br)C1=O (stereo unspecified)	.	9	3	-5	-15	-1	.	.
COc1ccc(-c2csc(NC(=O)CSc3nnc(Nc4ccccc4C)s3)n2)cc1	3	-15	11	7	-10	-3	.	.
COCCN1C(=O)CCC1(C)c1nnnn1Cc1ccccc1 (stereo unspecified)	.	2	.	.	.	.	.	.
COc1ccc2c(c1)C(=O)O[C@@H](c1ccccc1)C[C@@H](O)C(=O)CC2	.	1	.	.	.	.	.	.
CC1(C(=O)Nc2ccccc2)CCN1C(=O)CCc1ccc(Cl)cc1Cl (stereo unspecified)	.	0	11	6	-6	-14	.	.
CCCCn1c2nc3ccccc3nc2c2c(=O)n(C(C)CC)cnc21 (stereo unspecified)	4	8	33	7	-5	7	.	.
CCCCCCCCCCCCCCCCn1cc[n+](CC(C)=O)c1	39	56*	96*	84	67*	-67*	64*	106*
O=C(CN1C(=O)c2ccccc2S1(=O)=O)c1ccc(Cl)cc1Cl	87*	55*	16	83	14	3	82*	90*
C#CC[N+]1(CC#Cc2cccc(C)c2)CCCCC1	-3	22	-1	9	6	0	.	.
COc1ccccc1C1CCN(Cc2ccc(Cl)c(Cl)c2)CC1	22	20	5	7	-6	-8	.	.

Screening data (PubChem)
